Out of some 13,000 compounds screened, about 3,200 (25%) showed an effect of 50% or more. The list shows a part of the results.
System: P. falciparum stage V gametocytes
Design: BacTiter-Glo ATP luminescence viability of purified stage V gametocytes in 384-well plates, per cent inhibition versus DMSO
Details: 48 h, 5 µM; inhibitor

| Compound | % Inhibition [%] |
| --- | --- |
| Cc1ccc(O)cc1Nc1ccnc2ccc(-c3cccc(CN(C)C)c3)cc12 [TCMDC-138481] | 38.94 |
| CN1CCN(c2ccnc3ccc(NC(=O)Nc4ccc5c(c4)CCCC5=O)cc23)CC1 [TCMDC-139261] | -6.438 |
| COc1cc(C(C)C)nc2ccc(NC(=O)c3ccc(C(=O)Nc4ccc5nc(C(C)C)cc(OC)c5c4)cc3)cc12 [TCMDC-140150] | 33.52 |
| FC(F)(F)c1cc(C(F)(F)F)c2cc(CNCCCNc3nc4ccccc4[nH]3)[nH]c2c1 [TCMDC-139965] | -11.18 |
| Cc1c(Cl)cccc1S(=O)(=O)Nc1ccc(CCN2CCC(N)CC2)cc1 [TCMDC-134083] | 99.61 |
| COc1ccc2nccc([C@@H](O)CN3CCC(NC(=O)c4ccc(CN5CCN(c6cccc(C)c6)CC5C)cc4)CC3)c2c1 (stereo partly drawn) [TCMDC-140999] | -29.97 |
| CC1(C)N=C(N)N=C(N)N1OCCc1ccc2ccccc2c1 [TCMDC-131755] | -0.2663 |
| CN1CCC(C(=O)Nc2cccc(-c3ccc(-c4nc5ccc(F)cc5[nH]4)cc3)c2)CC1 [TCMDC-132185] | 12.21 |
| COC(=O)c1cccc(NC(=O)NC2CCN(c3ccnc(Nc4ccc(OC)cc4)n3)C2)c1 (stereo not drawn) [TCMDC-133618] | -6.04 |
| c1ccc2[nH]c(Nc3ccc(Nc4nc5ccccc5[nH]4)cc3)nc2c1 [TCMDC-131951] | -2.479 |
| COc1ccc(CNCc2ccc(F)cc2)cc1-c1ccc(OC)c(S(=O)(=O)NCCN2CCCC2)c1 [TCMDC-132295] | 107 |
| CN1CCN(CC(=O)Nc2ccc(-c3cccc(-c4nc5ccc(F)cc5[nH]4)c3)cc2)CC1 [TCMDC-136973] | -61.95 |
| Cc1cc(N2CC=CCC2)nc(/N=C(\N)Nc2ccc(Cl)cc2)n1 [TCMDC-131240] | 30.94 |
| COc1ccc(-c2nc(NC(=O)CS(=O)(=O)c3ccc(C)cc3)sc2C)cc1 [TCMDC-124318] | 31.51 |
| CCOC(=O)c1c(-c2ccccc2)[nH]c2c(sc3ccccc32)c1=O [TCMDC-131540] | 7.736 |
| Cc1cc(NC(=O)c2ccco2)ccc1OC1CCN(Cc2ccc(C#N)cc2)CC1 [TCMDC-133956] | 24.43 |
| CC(C)N1CCC(N(Cc2ccc(-c3ccc(Cl)cc3)cc2)C(=O)Cn2c(CCc3cccc(F)c3F)cc(=O)c3ccccc32)CC1 [TCMDC-141363] | 102.7 |
| Cc1cc(Cl)c(S(=O)(=O)NC(C)(C)C)cc1OCC(=O)NC1CCCCC1 [TCMDC-124352] | -13.59 |
| CCCOc1cc(OCCC)cc(-c2cc(=O)c3ccccc3[nH]2)c1 [TCMDC-138943] | 63.29 |
| CS(=O)(=O)Cc1ccc(Nc2nccc(-c3c(-c4cccc(NC(=O)C5CCCCC5)c4)nn4ncccc34)n2)cc1 [TCMDC-135812] | -14.86 |
| CCc1sc(N2CCN(C)CC2)nc1C(=O)Nc1ccc(F)cc1C(F)(F)F [TCMDC-134298] | 16.91 |

— paper PMC4552634, “A New Set of Chemical Starting Points with Plasmodium falciparum Transmission-Blocking Potential for Antimalarial Drug Discovery” (PLoS ONE, 2015)
